In general, AC50 refers to the concentration at which the activity in the assay is half-maximal.

From PubChem BioAssay (EPA / NIEHS) come the findings set out here.

Inconclusive results are not listed. Activity calls are given as the source filed them. The calls were made as follows: active = hit-call score of the fitted dose curve at least 0.9, where 1 is the maximum; inconclusive = response in the unintended direction; inactive = score below 0.9.

The target in test [1] is rat Neurotensin Receptor (NTS), Ntsr1 (gene 366274) (UniProt P20789). Put plainly: NVS_GPCR_rNTS: NovaScreen (NVS) G Protein-Coupled Receptor Assay for rat Neurotensin Receptor (NTS) (AID 2283308). On the procedure: (§1) NVS_GPCR_rNTS is a biochemical, single-readout assay that uses extracted gene-proteins from Rat forebrain membranes in a tissue-based cell-free assay. Measurements were taken 1 hour after chemical dosing in a 48-well plate.NVS_GPCR_rNTS is one of one assay component(s) measured or calculated from the NVS_GPCR_rNTS assay. It is designed to make measurements of radioligand binding, a form of binding reporter, as detected with scintillation counting signals by Filter-based radiodetection technology.Data from the assay component NVS_GPCR_rNTS was analyzed into 1 assay endpoint. This assay endpoint, NVS_GPCR_rNTS, was analyzed in the positive analysis fitting direction relative to DMSO as the negative control and baseline of activity. Using a type of binding reporter, loss-of-signal activity can be used to understand changes in the binding as they relate to the gene Ntsr1. Furthermore, this assay endpoint can be referred to as a primary readout, because the performed assay has only produced 1 assay endpoint. To generalize the intended target to other relatable targets, this assay endpoint is annotated to the gpcr intended target family, where the subfamily is rhodopsin-like receptor.
(§2) Binding assays used specific radioligands (tritiated, iodinated) with non-radioactive competitive displacement ligands in agonist or antagonist protocols (as indicated) and various reference compounds and inhibitors to titrate specific binding to receptors and transporters. Most enzyme assays (CYPs, kinases, phosphatases, proteases, HDACs) used recombinant protein and specific substrates (fluorescence mostly, some colorimetric and radioactive) and inhibitors, followed by a biochemical separation of substrate and product. All assays for the biochemical HTS were initially run in duplicate at a single concentration (10 uM for CYP450 assays and 25 uM for all others). Assay-chemical combinations meeting a pre-defined threshold (e.g., 30% inhibition and other criteria defined below) were then run in singleton concentration-response format with maximum concentration of 20 uM for CYPs and 50 uM for all others. Each assay was run with positive and negative controls, and concurrent controls on every plate. The follow-up (secondary) screen tested active chemical-pairs in concentration series, as well as a few additional assays not tested in the primary screen, some selected negative inactives, and several cases re-run in the concentration series for confirmatory purposes.

For test [2], the target named is Voltage-dependent N-type calcium channel subunit alpha-1B (Rattus norvegicus) (UniProt Q02294). In words: NVS_IC_rCaChN: NovaScreen (NVS) Ion Channel Assay for rat Calcium Channel, Type N (CaChN) (AID 2283317).
Test [3] has as its target rat Somatostatin Receptor (SST), Sstr1 (gene 25033) (UniProt P28646). Put plainly: NVS_GPCR_rSST: NovaScreen (NVS) G Protein-Coupled Receptor Assay for rat Somatostatin Receptor (SST) (AID 2283314). The gist of the method:
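Rat forebrain membranes; radioligand displacement read by filter-based scintillation counting 1 h after dosing. Primary screen in duplicate at 25 uM. Actives (e.g., 30% inhibition) were rerun as concentration-response to 50 uM max and fitted against DMSO.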

For test [4], the target named is rat Vasopressin 1 Receptor (V1), Avpr1a (gene 25107) (UniProt P30560). In words: NVS_GPCR_rV1: NovaScreen (NVS) G Protein-Coupled Receptor Assay for rat Vasopressin 1 Receptor (V1) (AID 2283316). The gist of the method: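 Radioligand binding on rat liver membranes, 1.5 h incubation, filter-based scintillation counting. Single 25 uM screen in duplicate; chemicals meeting threshold (e.g. 30% inhibition) run in concentration-response up to 50 uM.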

The target in test [5] is rat Neurokinin-1 Receptor (NK1), Tacr1 (gene 24807) (UniProt P14600). In words: NVS_GPCR_rNK1: NovaScreen (NVS) G Protein-Coupled Receptor Assay for rat Neurokinin-1 Receptor (NK1) (AID 2283309). Put shortly: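 Rat submaxillary gland membranes; radioligand displacement read by filter-based scintillation counting after 1 h. Primary screen in duplicate at 25 uM; actives retested in concentration series; loss of binding fitted versus DMSO.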

In test [6] the target is rat Neurokinin-3 Receptor (NK3), Tacr3 (gene 24808) (UniProt P16177). Put plainly: NVS_GPCR_rNK3: NovaScreen (NVS) G Protein-Coupled Receptor Assay for rat Neurokinin-3 Receptor (NK3) (AID 2283310). How it is done:
as §1, with “NVS_GPCR_rNK3” for “NVS_GPCR_rNTS”, “cortical” for “forebrain”, “2 hours” for “1 hour”, “plate.NVS_GPCR_rNK3” for “plate.NVS_GPCR_rNTS”, “NVS_GPCR_rNK3,” for “NVS_GPCR_rNTS,”, “Tacr3.” for “Ntsr1.”
as §2

Test [7] concerns the target rat Opioid Receptor, Non-selective Sodium (Na+) Binding, Oprm1 (gene 25601) (UniProt P33535). Put plainly: NVS_GPCR_rOpiate_NonSelectiveNa: NovaScreen (NVS) G Protein-Coupled Receptor Assay for rat Opioid Receptor, Non-selective Sodium (Na+) Binding (AID 2283311). Put shortly: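 Rat forebrain membranes, radioligand displacement with filter scintillation counting, 1.5 h incubation. Screened in duplicate at 25 µM; hits then run in concentration-response up to 50 µM; loss of binding fitted versus DMSO.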

For test [8], the target named is rat Opioid Receptor, Non-selective Binding, Oprm1 (gene 25601) (UniProt P33535). In words: NVS_GPCR_rOpiate_NonSelective: NovaScreen (NVS) G Protein-Coupled Receptor Assay for rat Opioid Receptor, Non-selective Binding (AID 2283318). Put shortly:
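Rat forebrain membranes, cell-free radioligand binding with filter-based scintillation counting, read 1.5 h after dosing. Primary screen in duplicate at 25 uM; actives retested in concentration series. Loss of signal versus DMSO baseline scored.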

Test [9] has as its target human Neonicotinoid receptor (NNR), CHRNA2 (gene 1135) (UniProt Q15822). In words: NVS_LGIC_hNNR_NBungSens: NovaScreen (NVS) Ligand-Gated Ion Channel Assay for human Neonicotinoid receptor (NNR) (AID 2283313). How it is done: NVS_LGIC_hNNR_NBungSens is a biochemical, single-readout assay that uses extracted gene-proteins from Human neuroblastoma membrane cells in a tissue-based cell-free assay. Measurements were taken 2 hours after chemical dosing in a 48-well plate.NVS_LGIC_hNNR_NBungSens is one of one assay component(s) measured or calculated from the NVS_LGIC_hNNR_NBungSens assay. It is designed to make measurements of radioligand binding, a form of binding reporter, as detected with scintillation counting signals by Filter-based radiodetection technology.Data from the assay component NVS_LGIC_hNNR_NBungSens was analyzed into 1 assay endpoint. This assay endpoint, NVS_LGIC_hNNR_NBungSens, was analyzed in the positive analysis fitting direction relative to DMSO as the negative control and baseline of activity. Using a type of binding reporter, loss-of-signal activity can be used to understand changes in the binding as they relate to the gene CHRNA2. Furthermore, this assay endpoint can be referred to as a primary readout, because the performed assay has only produced 1 assay endpoint. To generalize the intended target to other relatable targets, this assay endpoint is annotated to the ion channel intended target family, where the subfamily is ligand-gated ion channel.
as §2

Test [10] has as its target rat Neonicotinoid receptor (NNR), Chrna7 (gene 25302) (UniProt Q05941). In words: NVS_LGIC_rNNR_BungSens: NovaScreen (NVS) Ligand-Gated Ion Channel Assay for rat Neonicotinoid receptor (NNR) (AID 2283315). The gist of the method: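 Radioligand displacement binding on rat cortical membranes, 2.5 h incubation, filtration and scintillation counting. Loss of specific binding fitted relative to DMSO.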

Chain of rat Opioid Receptor, Non-selective Sodium (Na+) Binding, Oprm1 (gene 25601) (P33535 whole entry, looked up): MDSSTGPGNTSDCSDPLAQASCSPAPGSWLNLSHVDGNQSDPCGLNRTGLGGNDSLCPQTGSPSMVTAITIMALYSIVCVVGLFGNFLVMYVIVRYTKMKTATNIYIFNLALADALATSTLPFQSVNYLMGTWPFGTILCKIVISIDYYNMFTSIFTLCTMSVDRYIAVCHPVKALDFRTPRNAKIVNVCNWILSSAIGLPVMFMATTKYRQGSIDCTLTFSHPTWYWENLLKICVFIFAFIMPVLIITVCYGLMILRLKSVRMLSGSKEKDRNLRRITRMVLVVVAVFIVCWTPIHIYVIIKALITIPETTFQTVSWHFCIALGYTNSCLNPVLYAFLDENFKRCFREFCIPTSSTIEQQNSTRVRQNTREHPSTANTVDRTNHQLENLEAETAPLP
Chain of rat Opioid Receptor, Non-selective Binding, Oprm1 (gene 25601) (P33535 whole entry, looked up): as above
Chain of rat Vasopressin 1 Receptor (V1), Avpr1a (gene 25107) (P30560 whole entry, looked up): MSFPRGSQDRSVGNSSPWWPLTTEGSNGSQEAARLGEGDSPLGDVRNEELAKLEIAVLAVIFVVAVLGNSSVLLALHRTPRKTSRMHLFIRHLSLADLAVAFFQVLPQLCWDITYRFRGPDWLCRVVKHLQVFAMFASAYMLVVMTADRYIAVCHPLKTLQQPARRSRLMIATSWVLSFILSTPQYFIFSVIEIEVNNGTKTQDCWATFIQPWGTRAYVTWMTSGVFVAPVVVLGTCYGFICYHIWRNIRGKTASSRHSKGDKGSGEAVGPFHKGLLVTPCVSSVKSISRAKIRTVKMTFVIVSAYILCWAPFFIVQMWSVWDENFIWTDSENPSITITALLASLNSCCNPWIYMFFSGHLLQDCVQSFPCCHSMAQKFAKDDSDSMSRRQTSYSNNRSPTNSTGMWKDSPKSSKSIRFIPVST
Chain of rat Neonicotinoid receptor (NNR), Chrna7 (gene 25302) (Q05941 whole entry, looked up): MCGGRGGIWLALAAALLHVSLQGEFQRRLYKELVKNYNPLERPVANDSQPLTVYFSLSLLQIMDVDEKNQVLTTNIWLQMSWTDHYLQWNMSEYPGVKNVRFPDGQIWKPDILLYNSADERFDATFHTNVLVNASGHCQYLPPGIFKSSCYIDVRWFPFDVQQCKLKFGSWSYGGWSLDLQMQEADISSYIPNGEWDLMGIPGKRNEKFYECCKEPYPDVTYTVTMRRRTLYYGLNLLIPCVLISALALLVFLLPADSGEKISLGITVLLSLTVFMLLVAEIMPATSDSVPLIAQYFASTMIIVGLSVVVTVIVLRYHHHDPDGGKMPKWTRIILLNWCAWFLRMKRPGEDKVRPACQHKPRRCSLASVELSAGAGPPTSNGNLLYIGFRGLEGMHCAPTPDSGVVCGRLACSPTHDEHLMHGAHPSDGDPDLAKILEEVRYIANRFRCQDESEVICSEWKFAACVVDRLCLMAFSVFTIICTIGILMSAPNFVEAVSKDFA
Chain of rat Neurokinin-3 Receptor (NK3), Tacr3 (gene 24808) (P16177 whole entry, looked up): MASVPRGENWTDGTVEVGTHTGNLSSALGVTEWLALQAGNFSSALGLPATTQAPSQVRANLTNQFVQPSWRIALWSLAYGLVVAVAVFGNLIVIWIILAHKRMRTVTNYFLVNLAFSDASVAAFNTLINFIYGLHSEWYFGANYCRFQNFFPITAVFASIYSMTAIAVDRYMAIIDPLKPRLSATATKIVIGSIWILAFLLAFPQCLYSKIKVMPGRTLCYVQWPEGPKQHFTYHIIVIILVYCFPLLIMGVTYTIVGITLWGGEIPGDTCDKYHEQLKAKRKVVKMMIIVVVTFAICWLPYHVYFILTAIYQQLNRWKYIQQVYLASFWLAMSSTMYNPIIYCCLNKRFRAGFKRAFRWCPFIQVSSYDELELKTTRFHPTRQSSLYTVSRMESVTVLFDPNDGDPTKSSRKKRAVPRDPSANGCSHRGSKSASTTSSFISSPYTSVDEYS
Chain of human Neonicotinoid receptor (NNR), CHRNA2 (gene 1135) (Q15822 whole entry, looked up): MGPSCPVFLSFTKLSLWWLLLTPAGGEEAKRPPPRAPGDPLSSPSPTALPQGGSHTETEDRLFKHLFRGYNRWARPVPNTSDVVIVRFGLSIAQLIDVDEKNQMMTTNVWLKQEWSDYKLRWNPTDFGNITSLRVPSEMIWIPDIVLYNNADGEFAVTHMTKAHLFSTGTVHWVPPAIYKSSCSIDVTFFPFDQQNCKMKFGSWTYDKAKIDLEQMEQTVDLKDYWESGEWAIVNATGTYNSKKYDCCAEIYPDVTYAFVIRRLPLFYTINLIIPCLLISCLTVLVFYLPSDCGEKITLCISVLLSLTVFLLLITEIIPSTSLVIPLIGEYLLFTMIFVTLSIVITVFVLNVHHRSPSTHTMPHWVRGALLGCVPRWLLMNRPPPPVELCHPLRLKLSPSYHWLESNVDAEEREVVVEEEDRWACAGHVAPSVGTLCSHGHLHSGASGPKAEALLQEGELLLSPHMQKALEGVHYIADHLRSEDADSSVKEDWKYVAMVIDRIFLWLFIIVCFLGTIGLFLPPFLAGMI
Chain of rat Somatostatin Receptor (SST), Sstr1 (gene 25033) (P28646 whole entry, looked up): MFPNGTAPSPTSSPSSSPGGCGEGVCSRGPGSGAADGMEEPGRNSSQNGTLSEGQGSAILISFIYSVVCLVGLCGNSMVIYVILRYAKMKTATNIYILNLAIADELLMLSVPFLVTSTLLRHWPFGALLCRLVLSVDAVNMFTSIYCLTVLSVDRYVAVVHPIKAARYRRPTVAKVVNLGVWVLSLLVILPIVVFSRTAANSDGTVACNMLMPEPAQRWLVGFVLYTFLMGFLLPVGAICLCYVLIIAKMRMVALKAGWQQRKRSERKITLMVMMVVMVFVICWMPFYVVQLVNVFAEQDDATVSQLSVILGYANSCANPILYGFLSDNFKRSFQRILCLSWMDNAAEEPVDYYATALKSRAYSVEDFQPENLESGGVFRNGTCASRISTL
Chain of rat Neurotensin Receptor (NTS), Ntsr1 (gene 366274) (P20789 whole entry, looked up): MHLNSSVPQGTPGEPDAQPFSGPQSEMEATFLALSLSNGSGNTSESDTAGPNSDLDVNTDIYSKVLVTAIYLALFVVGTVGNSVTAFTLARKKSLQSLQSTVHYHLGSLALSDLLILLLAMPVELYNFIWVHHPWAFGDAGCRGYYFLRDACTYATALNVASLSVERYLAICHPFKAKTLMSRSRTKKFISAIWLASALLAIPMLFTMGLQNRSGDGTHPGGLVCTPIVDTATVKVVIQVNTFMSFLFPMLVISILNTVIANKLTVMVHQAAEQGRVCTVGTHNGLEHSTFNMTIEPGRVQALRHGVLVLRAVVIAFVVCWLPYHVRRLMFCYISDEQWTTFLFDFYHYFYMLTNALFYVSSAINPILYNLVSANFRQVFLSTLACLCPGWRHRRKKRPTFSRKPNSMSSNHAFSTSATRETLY
Chain of rat Neurokinin-1 Receptor (NK1), Tacr1 (gene 24807) (P14600 whole entry, looked up): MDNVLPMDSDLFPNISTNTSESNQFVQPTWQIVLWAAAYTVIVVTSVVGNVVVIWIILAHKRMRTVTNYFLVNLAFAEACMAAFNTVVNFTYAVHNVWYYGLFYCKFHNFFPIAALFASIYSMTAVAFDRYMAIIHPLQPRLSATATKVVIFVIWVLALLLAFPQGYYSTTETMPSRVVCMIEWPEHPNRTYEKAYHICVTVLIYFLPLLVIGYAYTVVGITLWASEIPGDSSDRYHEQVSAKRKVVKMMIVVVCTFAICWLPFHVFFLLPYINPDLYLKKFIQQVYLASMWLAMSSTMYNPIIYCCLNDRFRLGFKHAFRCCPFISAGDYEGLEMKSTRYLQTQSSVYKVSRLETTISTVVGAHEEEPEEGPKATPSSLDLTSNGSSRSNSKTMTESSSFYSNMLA

Consider `CCCCSP(=O)(SCCCC)SCCCC`, for which the result in [1] and in test [2] was inactive.
With `CCCCOC(=O)c1ccccc1C(=O)O`, the outcome in test [2] was inactive.
Consider `N#CSCSC#N`, for which, in [3], the compound was classed as inactive. Also, the AC50 in [4] is 2.01 µM (active).
With `FC(F)C(F)(F)OCC(Cn1cncn1)c1ccc(Cl)cc1Cl` (stereo unspecified), the result in test [5] was inactive.
On to `CCOP(=O)(NC(C)C)Oc1ccc(SC)c(C)c1` (stereo unspecified), for which the compound was called inactive in test [6].
Take `CON=C(C(=O)OC)c1ccccc1CON=C(C)c1cccc(C(F)(F)F)c1`: the half-maximal activity concentration (AC50) in test [4] was 11.1 µM (active).
Take `COc1ccc(C(=CC(=O)N2CCOCC2)c2ccc(Cl)cc2)cc1OC`: the compound was classed as inactive in test [5], in test [7] and in test [8]. Further, in test [4], the AC50 was 6.22 µM (active).
`CCOC(=O)CC(SP(=O)(OC)OC)C(=O)OCC` (stereo unspecified): in test [8], the compound was classed as inactive.
As for `COc1cccc(C(=O)NN(C(=O)c2cc(C)cc(C)c2)C(C)(C)C)c1C`, the AC50 in [4] was 0.491 µM (active).
As for `CCCOCC(=Nc1ccc(Cl)cc1C(F)(F)F)n1ccnc1`, the compound was called inactive in test [5] and in [6]. For the same compound, the half-maximal activity concentration (AC50) in test [8] is 12.1 µM (active).
Consider `CCOP(=S)(OCC)Oc1ccc2c(C)c(Cl)c(=O)oc2c1`, for which, in test [8], the outcome was inactive.
As to `CC1=NNC(=O)N(/N=C/c2cccnc2)C1`, the compound was called inactive in [1].
With `C[N+]1(C)CCCCC1`, the concentration at half-maximal activity (AC50) in test [9] was 11.2 µM (active); in test [10] it was 6.52 µM (active).
For the compound `CSC1=N[C@@](C)(c2ccccc2)C(=O)N1Nc1ccccc1`, in test [5], the compound was classed as inactive.
For the compound `CNC(=O)ON=C(C)SC`, the AC50 in test [5] was 44.1 µM (active).
Turning to `CCc1cccc(C)c1N(C(=O)CCl)C(C)COC` (stereo unspecified), the figures for the concentration at half-maximal activity (AC50) in test [7] and in [8] were 12.4 µM (active) and 14.7 µM (active), respectively.
`CC[C@H](C)[C@H]1O[C@]2(C=C[C@@H]1C)C[C@@H]1C[C@@H](C/C=C(\C)[C@@H](O[C@H]3C[C@H](OC)[C@@H](O[C@H]4C[C@H](OC)[C@@H](NC)[C@H](C)O4)[C@H](C)O3)[C@@H](C)/C=C/C=C3\CO[C@@H]4[C@H](O)C(C)=C[C@@H](C(=O)O1)[C@]34O)O2`: the AC50 in [5] was 30.6 µM (active); in [3] it was 2.49 µM (active). The outcome in [2] and in test [8] was inactive.
On to `CSc1nnc(C(C)(C)C)c(=O)n1N`, for which, in test [9], the result was inactive.
With `C[Si](Cn1cncn1)(c1ccc(F)cc1)c1ccc(F)cc1`, the result in test [5], in test [6] and in [8] was inactive.
With `CCOP(=S)(OCC)Oc1ccc([N+](=O)[O-])cc1`, the outcome in test [7] was inactive.
As to `CCCOc1nn(C(=O)NS(=O)(=O)c2ccccc2C(=O)OC)c(=O)n1C`, the outcome in test [10] was inactive.
As to `CCOP(=O)(OCC)Oc1cc(C)nc(C(C)C)n1`, the result in test [1], in [5] and in test [10] was inactive.
Turning to `CCc1cccc(CC)c1N(COC)C(=O)CCl`, the result in test [8] was inactive.
As to `C=C(C)[C@H]1Cc2c(ccc3c2O[C@@H]2COc4cc(OC)c(OC)cc4[C@@H]2C3=O)O1`, in [1], the compound was classed as inactive.
Regarding `CN(C)C(=O)Nc1cccc(C(F)(F)F)c1`, the call in [6] was inactive.
Take `CCOP(=S)(OCC)Oc1cc(C)nc(C(C)C)n1`: the outcome in test [1] was inactive.
With `COP(=O)(OC)C(O)C(Cl)(Cl)Cl` (stereo unspecified), the outcome in [2] was inactive.
Take `CC(=NC#N)N(C)Cc1ccc(Cl)nc1`: the concentration at half-maximal activity (AC50) was 4.61 µM (active) in [9] and 8.03 µM (active) in [10].
On to `S=C1NCCN1`, for which the call in [1] and in [9] was inactive.
Turning to `CCCSP(=O)(OCC)SCCC`, in test [7], the call was inactive.
In the case of `CC(C)=CC1C(C(=O)OCN2C(=O)C3=C(CCCC3)C2=O)C1(C)C` (stereo unspecified), the outcome in test [3] and in test [8] was inactive.
Consider `Cc1ccn2nc(S(=O)(=O)Nc3c(F)cccc3F)nc2n1`, for which, in [10], the outcome was inactive.
